Sm TGR inh – S. mansoni TGR enzyme inhibition; Q962Y6; purified TGR, DTNB reduction, TNB absorbance 405 nm; Potency, µM (doses to about 114 µM), actives largely listed as inhibitors; 360,000 compounds, 3% hits; further: nearly all actives have a fitted effect of over 60% in size
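First, TGR (20 nM dispensed) and NADPH were mixed with compound. Second, a 15 min room-temperature incubation followed. Third, further NADPH and then DTNB were added to start the reaction. Finally, TNB absorbance was monitored kinetically.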
AmpC inh no detg – inhibitors of E. coli AmpC beta-lactamase without detergent. AmpC nitrocefin hydrolysis, absorbance 480 nm, 0.0001% Triton. Potency, µM (titrated, usually from 57.1 µM), actives largely listed as inhibitors. 330,000 compounds, 0.52% hits. AID 485341; further: nearly all actives have a fitted effect of over 20% in size
Target sequence (P00811 whole entry, looked up): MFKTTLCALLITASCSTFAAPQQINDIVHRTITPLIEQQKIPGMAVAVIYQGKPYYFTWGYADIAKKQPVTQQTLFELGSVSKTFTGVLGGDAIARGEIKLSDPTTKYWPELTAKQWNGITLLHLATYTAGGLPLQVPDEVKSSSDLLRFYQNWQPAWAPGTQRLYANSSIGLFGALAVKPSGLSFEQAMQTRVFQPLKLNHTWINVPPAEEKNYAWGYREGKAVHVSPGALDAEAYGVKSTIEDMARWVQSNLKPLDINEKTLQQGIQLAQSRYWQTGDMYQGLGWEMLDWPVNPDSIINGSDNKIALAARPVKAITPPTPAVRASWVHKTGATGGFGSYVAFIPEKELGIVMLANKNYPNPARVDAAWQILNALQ
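20 mM phosphate pH 7.0 + 0.01% (detergent screen) or 0.0001% Triton X-100; 5.3 nM AmpC reagent; cpd preinc 15 min RT; nitrocefin (800 uM stock) to start; A480 q20 s × 4 min; Activity was normalised to no-enzyme and no-compound control wells.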
AmpC detergent – inhibitors of E. coli AmpC beta-lactamase with detergent; AmpC hydrolysis of nitrocefin, absorbance 480 nm, 0.01% Triton; Potency, µM (highest dose often 114 µM), most hits filed as inhibitors; 370,000 compounds, 0.041% hits; further: nearly all actives have a fitted effect of over 25% in size
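AmpC (5.3 nM in the dispensed reagent) in 20 mM phosphate pH 7.0 with 0.01% (detergent screen) or 0.0001% Triton X-100 was preincubated with compounds for 15 min at room temperature. Nitrocefin was then added from an 800 uM solution, and hydrolysis was followed at 480 nm.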
AMA1 RON2 block – inhibitors of Plasmodium falciparum AMA1-RON2 interaction. AlphaScreen AMA1-biotinylated RON2 peptide binding. 360,000 compounds, 0.2% hits. Potency, µM (top dose mostly 58.2 µM), hits mostly inhibitors; further: nearly all actives have a fitted effect of over 45% in size
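AMA1 (3D7) with his tag at 25 nM final met compounds first, then biotinylated RON2 peptide at 25 nM; detection used donor plus acceptor beads, 10 µg/mL apiece, read by AlphaScreen after 30 min at room temperature.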
FMDV antiviral – antivirals against foot and mouth disease virus | FMDV antiviral cell-based qHTS | Potency, µM (titrated, usually from 57.9 µM), actives largely listed as inhibitors | 410,000 compounds, 1.2% hits | AID 1159524; calls by dose curve; tested in HEK293T cells; further: read-out not given here; nearly all actives have a fitted effect of over 45% in size
Numbers stand for hits; i = inactive; ? = inconclusive; nt = not tested or not shown; [ ] = dose if it differs, or a comment. Only some compounds are listed: those with a hit (about 4.1% of all), similar ones and a draw of the others. Unless noted, the call rests on the fitted dose curve; in most records, active means well fitted curve in the direction sought with a large enough effect; inconclusive means small, poorly fitted or top-dose-only effect, or another doubt; inactive means no such curve, though single readings can be large; an effect the other way counts as inactive or inconclusive.

SMILES | Sm TGR inh | AmpC inh no detg | AmpC detergent | AMA1 RON2 block | FMDV antiviral
CC1CCN(C(=O)Cn2c(=O)n(CCCCCC(=O)NCc3ccccc3Cl)c(=O)c3sccc32)CC1 | i | nt | i | nt | ?
CN(Cc1ccccc1)C(=C(Cl)Cl)/C(=C1/NCCN1C)[N+](=O)[O-] | i | i | i | i | i
Cc1csc(NC(=O)C2=NN(c3ccccc3)C(=O)CC2)n1 | i | i[2.29 µM] | i | i | i
Cc1cc(-c2ccnc(-n3ncc(C(=O)NCC4COCCO4)c3C)n2)c(C)s1 (centres undefined) | nt | nt | nt | nt | i
CCOc1ccc(NC(=S)NC(=O)/C=C/c2ccco2)cc1 | 22µM | i | i | i | i
Cc1ccc(-n2ncc3c(N4CCN(CCO)CC4)ncnc32)cc1Cl | 7.94µM | nt | i | nt | i
CN=c1scc(-c2ccccc2F)n1/N=C/c1ccc(O)c(O)c1O | 18µM | i | i | i | 3.5µM
Cn1ncc2c(N3CCN(c4ccc(F)cc4)CC3)ncnc21 | i | nt | i | nt | ?
CC1(C)CC(NC(=O)c2ccc(-c3ccc([N+](=O)[O-])cc3)o2)CC(C)(C)N1 | 40µM | i | i | i | i
CC(=O)Nc1ccc(Nc2nc(C)nc3c2oc2ccccc23)cc1 | i | i | i | i | ?
Cn1c(=O)c(C(=O)CCl)c(N)n(Cc2ccccc2)c1=O | 7.1µM | i | i | i | ?
CN=c1scc(-c2ccccc2F)n1/N=C/c1ccc[nH]1 | i | i | i | i | 126µM
CC(/C=N\N1CCN(Cc2ccc(C)cc2)CC1)=C\c1ccccc1 | i | i | i | ? | ?
O=C(Nc1nc(-c2ccccc2)cs1)C1CCCN(S(=O)(=O)c2cccc([N+](=O)[O-])c2)C1 (centres undefined) | i | i | ? | i | i
CC(=O)N1CCc2c(sc(NC(=O)C3CC3)c2-c2nc3ccccc3s2)C1 | i | i | ? | i | 25µM
N#CC1(c2ccccc2)CCC(=NNS(=O)(=O)c2ccccc2)CC1 (centres undefined) | 40µM | i | i | i | i
O=C(O)CCN1C(=O)/C(=C\c2ccc(-c3nc4ccccc4s3)o2)SC1=S | 50µM | i | i | i | i
CCOC(=O)c1ccc(N2C(=O)CC(Sc3nc(C)cc(C)n3)C2=O)cc1 (centres undefined) | i | i | ? | i | i
CCn1c(SCC(=O)NCCc2ccccc2)nc2sc3c(c2c1=O)CCN(C)C3 | i | i | i | i | i
O=c1[nH]c2ccc(Cl)cc2c(-c2ccccc2)c1SC(=S)N1CCCCC1 | i | 10µM | i | i | i
CC(C)n1c(=O)c(C=Nc2ccc(S(N)(=O)=O)cc2)c(O)n(Cc2ccco2)c1=O | i | 22µM | i | i | ?
Cc1cc(C)nc(-n2nc(C)cc2NC(=O)CN2CCCC(C)C2)n1 (centres undefined) | 25.1µM | i | ? | i | nt
COc1ccc(OC)c(-n2c(=O)c3ccccc3c3ccccc3c2=O)c1 | i | i | i | i | 25µM
CC(C)OCCCNC(=O)c1c2c(nc3ccccc13)C(=O)N(C1CCCCC1)C2 | i | nt | i | nt | i
Cc1cc(C)c(NC(=O)CSc2nnc(-c3ccncc3)n2Cc2ccco2)c(Cl)c1 | 22µM | i | ? | i | i
SMILES | Sm TGR inh | AmpC inh no detg | AmpC detergent | AMA1 RON2 block | FMDV antiviral
COc1cc(NC(=O)CC2C(=O)N(c3cccc(C)c3)C(=O)N2Cc2ccc(F)cc2)cc(OC)c1 (centres undefined) | i | nt | i | nt | i
Cc1ccc2oc(-c3cccc(NC(=S)NC(=O)/C=C/c4ccco4)c3)nc2c1 | i | i | i | i | ?
Fc1ccc(F)c(C2=NNC(=Nc3ccccc3F)SC2)c1 | i | i | i | i | i
CCCc1noc(-c2ccc(N3CCCCC3)c([N+](=O)[O-])c2)n1 | i | nt | i | nt | i
CCOC(=O)c1cnn(-c2ccc(OC)cc2)c1C1CCN(C(=O)OC(C)(C)C)CC1 | i | nt | i | nt | i
Cc1occc1-c1nnc(SCC(=O)N2CCCc3ccccc32)n1Cc1ccco1 | 39.8µM | i | i | i | i
O=C1CCCN1c1ccc(S(=O)(=O)Oc2ccc(Cl)cc2)cc1[N+](=O)[O-] | i | i | i | i | ?
COc1ccccc1-c1cc2nc(-c3ccccc3)cc(N3CCN(C(=O)c4ccco4)CC3)n2n1 | nt | nt | nt | i | 4.5µM
